Assay results as given in PubChem BioAssay.
Activity calls are given as the source filed them.

Key:
[1] = system: Plasmodium falciparum Sir2 (PF13_0152, Sir2A); experiment: Plasmodium falciparum Sir2A binding compounds – biochemical, small-molecule microarray, 635 nm fluorescence, primary screen (AID 1098); conditions: fluorescence 635 nm, higher = more signal;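 note: score merges spot fluorescence intensity with its signal-to-noise ratio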
[2] = probe aDKK1 binding to arrayed compounds – biochemical, biotinylated probe, 635/667 nm fluorescence, primary screen (AID 1099); conditions: small-molecule microarray, higher = more signal;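 note: score merges 667nm spot fluorescence with signal to noise across triplicate slides; reference of the scale not given here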
[3] = probe aCHRDL2 binding to arrayed compounds – biochemical, biotinylated probe, 635/667 nm fluorescence, primary screen (AID 1100); conditions: small-molecule microarray, higher = more signal
[4] = change in splice reporter luminescence, either direction, cell-based, HEK293, spliceosome inhibition project, primary screen (AID 1101); conditions: HEK293 splicing luciferase reporter, 24 h, higher = more signal, called active from +8 up or from −8 down;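 note: HEK293 cells carrying a splicing-competent luciferase reporter gene; test concentration not given here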
[5] = molecular target: Fibroblast growth factor 10 (Homo sapiens) (UniProt O15520); experiment: compounds binding fibroblast growth factor 10 – biochemical, small-molecule microarray, 635 nm fluorescence, primary screen (AID 1102); conditions: FGF10 binding, fluorescence 635 nm, higher = more signal
Sequence of Fibroblast growth factor 10 (Homo sapiens) (O15520 whole entry, looked up): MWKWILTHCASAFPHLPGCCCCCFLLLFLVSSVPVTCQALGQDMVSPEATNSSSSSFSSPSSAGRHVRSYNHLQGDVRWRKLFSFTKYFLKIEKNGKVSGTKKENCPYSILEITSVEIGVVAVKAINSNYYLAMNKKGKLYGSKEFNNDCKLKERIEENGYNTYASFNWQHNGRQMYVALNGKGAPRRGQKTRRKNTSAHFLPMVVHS

[6] = system: glycogen synthase kinase-3 (GSK3A per assay name; protocol says GSK3B); experiment: compounds binding glycogen synthase kinase-3 – biochemical, small-molecule microarray, 635 nm fluorescence, GSK3A, primary screen (AID 1103); conditions: fluorescence 635 nm, higher = more signal; note: the record names both GSK3A and GSK3B
[7] = molecular target: Epidermal growth factor receptor (Homo sapiens) (UniProt P00533); experiment: compounds binding epidermal growth factor receptor – biochemical, small-molecule microarray, 635 nm fluorescence, primary screen (AID 1104); conditions: EGFR binding, higher = more signal;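 note: score merges 667 nm emission intensity with spot signal to noise over triplicate slides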
Sequence of Epidermal growth factor receptor (Homo sapiens) (P00533 whole entry, looked up): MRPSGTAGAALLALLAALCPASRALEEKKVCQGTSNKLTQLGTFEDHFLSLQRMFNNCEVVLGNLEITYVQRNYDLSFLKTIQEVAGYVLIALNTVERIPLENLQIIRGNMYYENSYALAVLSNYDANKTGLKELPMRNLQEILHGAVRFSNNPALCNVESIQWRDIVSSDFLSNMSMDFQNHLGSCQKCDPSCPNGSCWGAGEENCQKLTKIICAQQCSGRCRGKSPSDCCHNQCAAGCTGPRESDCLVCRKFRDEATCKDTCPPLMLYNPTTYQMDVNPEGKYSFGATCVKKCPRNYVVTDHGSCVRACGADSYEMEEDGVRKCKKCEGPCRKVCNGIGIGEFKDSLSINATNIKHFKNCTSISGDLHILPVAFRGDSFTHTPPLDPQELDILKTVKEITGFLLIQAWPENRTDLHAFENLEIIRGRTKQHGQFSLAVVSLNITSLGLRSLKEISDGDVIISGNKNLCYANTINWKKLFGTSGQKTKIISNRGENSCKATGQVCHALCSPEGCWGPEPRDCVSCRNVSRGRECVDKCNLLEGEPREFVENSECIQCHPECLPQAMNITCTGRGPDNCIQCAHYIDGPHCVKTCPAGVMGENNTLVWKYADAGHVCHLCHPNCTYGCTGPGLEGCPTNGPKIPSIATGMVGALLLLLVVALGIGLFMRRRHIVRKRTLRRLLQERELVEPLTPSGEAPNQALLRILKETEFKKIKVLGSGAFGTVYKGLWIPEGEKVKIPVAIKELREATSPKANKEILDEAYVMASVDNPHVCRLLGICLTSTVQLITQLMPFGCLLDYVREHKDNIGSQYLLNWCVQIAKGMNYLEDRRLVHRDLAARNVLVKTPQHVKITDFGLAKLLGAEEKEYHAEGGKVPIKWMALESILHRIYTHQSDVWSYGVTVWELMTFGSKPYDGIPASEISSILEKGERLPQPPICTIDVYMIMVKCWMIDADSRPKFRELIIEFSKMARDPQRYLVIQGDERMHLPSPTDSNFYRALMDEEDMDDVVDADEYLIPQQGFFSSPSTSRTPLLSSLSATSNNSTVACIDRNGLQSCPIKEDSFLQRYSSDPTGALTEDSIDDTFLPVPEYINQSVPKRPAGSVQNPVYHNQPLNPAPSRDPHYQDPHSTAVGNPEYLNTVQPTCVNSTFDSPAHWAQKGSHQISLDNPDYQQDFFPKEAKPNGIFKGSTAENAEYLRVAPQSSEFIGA

[8] = molecular target: Follistatin-related protein 3 (Homo sapiens) (UniProt O95633); experiment: compounds binding follistatin-related protein 3 – biochemical, small-molecule microarray, 635 nm fluorescence, primary screen (AID 1105); conditions: FSTL3 binding, higher = more signal;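 note: score merges emission near 667 nm and signal to noise per printed spot across three slides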
Sequence of Follistatin-related protein 3 (Homo sapiens) (O95633 whole entry, looked up): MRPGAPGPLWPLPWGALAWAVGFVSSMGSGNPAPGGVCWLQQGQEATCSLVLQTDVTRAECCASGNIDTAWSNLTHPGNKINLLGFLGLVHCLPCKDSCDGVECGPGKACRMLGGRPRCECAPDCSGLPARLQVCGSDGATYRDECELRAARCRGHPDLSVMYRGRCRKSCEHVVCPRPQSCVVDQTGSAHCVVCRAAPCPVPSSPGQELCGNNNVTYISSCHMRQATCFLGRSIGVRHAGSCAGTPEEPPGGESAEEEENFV

[9] = molecular target: Dickkopf-related protein 1 (Homo sapiens) (UniProt O94907); experiment: small molecules binding DKK1 protein – biochemical, small-molecule microarray, 635 nm fluorescence scan, primary screen (AID 1106); conditions: higher = more signal;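 note: score merges emission near 667 nm with signal to noise over three replicate slides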
Sequence of Dickkopf-related protein 1 (Homo sapiens) (O94907 whole entry, looked up): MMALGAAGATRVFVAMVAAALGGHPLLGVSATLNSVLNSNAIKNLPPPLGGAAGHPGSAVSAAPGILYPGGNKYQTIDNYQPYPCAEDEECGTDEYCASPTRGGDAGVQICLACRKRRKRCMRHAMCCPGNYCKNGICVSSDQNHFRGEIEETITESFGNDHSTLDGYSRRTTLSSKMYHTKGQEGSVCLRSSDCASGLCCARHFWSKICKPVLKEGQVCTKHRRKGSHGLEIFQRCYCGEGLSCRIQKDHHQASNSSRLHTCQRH

[10] = system: Inhibin beta A chain (activin A); experiment: small molecules binding activin A – biochemical, small-molecule microarray, 635 nm fluorescence scan, primary screen (AID 1107); conditions: INHBA, higher = more signal;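 note: mouse activin A protein probed at 4.33 µg/mL on printed slides; score merges bound-protein fluorescence near 667 nm with spot signal-to-noise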

Structure (SMILES) | composite z-score [1] | composite z-score [2] | composite z-score [3] | z-score [4] | composite z-score [5] | composite z-score [6] | composite z-score [7] | composite z-score [8] | composite z-score [9] | composite z-score [10]
CO[C@@H](C1CCCCC1)[C@@H](C)[C@H](OCc1cccc(Br)c1)[C@@H](C)CO | -0.317 | -0.359 | -0.426 | 0.899 (inactive) | 0.512 | -0.314 | 0.823 | 0.171 | 0.385 | 0.247
CC1(C)O[C@H]2OC([C@H](O)CON3C(=O)c4ccccc4C3=O)[C@H](O)[C@H]2O1 (stereo not given in full) | -0.0933 | -0.467 | -0.562 | 0.105 (inactive) | 0.0612 | 0.0618 | 0.237 | 0.205 | 0.46 | -0.582
O=C1C=C[C@@H](O)[C@@H]2[C@@H]3C(=O)N(C4CCCCC4)C(=O)[C@@H]3CC[C@@H]12 | 0.252 | -0.0259 | -0.369 | 2.14 (inactive) | 1.07 | 0.708 | 0.378 | 0.797 | 0.844 | 0.234
CCOC(=O)[C@H](Cc1ccccc1)NC(=O)CCC1CC(OC(=O)NCc2ccc3c(c2)OCO3)CC2(CCCC(COC(=O)NCCCN3CCCC3=O)O2)O1 (stereo not given in full) | 0.465 | -0.505 | -0.431 | -0.199 (inactive) | 0.573 | 0.852 | 0.494 | 0.645 | 0.543 | 0.312
CCN1C(=O)[C@H]2[C@H]3[C@H](O)[C@H](O)CC(=NO[C@@H]4O[C@H](CO)[C@@H](O)[C@H](O)[C@H]4O)[C@H]3CC[C@H]2C1=O | 0.0675 | -0.219 | -0.447 | -0.0478 (inactive) | 0.456 | 0.342 | 0.933 | 0.619 | 0.611 | 0.182
C[C@H]1CC[C@H]2C(=O)N[C@H](Cc3ccccc3)C(=O)N2[C@@H]1c1ccccc1 | -0.427 | 0.176 | -0.225 | -0.0985 (inactive) | 0.136 | -0.0595 | 0.353 | 0.185 | 0.768 | 0.595
COC(=O)CC=C1c2ccccc2[C@H](OC)[C@H]1C | -0.0214 | -0.314 | -0.624 | 0.0124 (inactive) | 0.0785 | -0.234 | 0.33 | 0.0242 | 0.485 | 1.05
Cc1cc(C)c(-c2cc([C@H](C)ON=C[C@@H](C)[C@H](OCc3ccccc3)C(C)C)on2)c(C)c1 | -0.761 | -0.143 | -0.0987 | -0.34 (inactive) | 0.149 | -1.17 | -0.101 | -0.0283 | -0.034 | 0.874
O=C1[C@H]2CCn3c(=O)n(-c4ccccc4)c(=O)n3[C@H]2[C@H](O)[C@@H]2O[C@H]12 | 0.784 | -0.418 | -0.438 | 0.583 (inactive) | 0.837 | 0.381 | 0.299 | 0.148 | 0.427 | 0.269
CCN1C(=O)[C@H]2[C@H]3[C@H](O)[C@H](O)CC(=NNC(=O)OCc4ccccc4)[C@H]3CC[C@H]2C1=O | -0.0508 | 0.0829 | 0.877 | -0.45 (inactive) | 0.186 | -0.493 | -0.198 | -0.0353 | -0.26 | 0.0251
COC(=O)[C@H](C)NC(=O)CCC1CC(OC(=O)NCc2cccc3ccccc23)CC2(CCCC(COC(=O)NCCC(C)C)O2)O1 (stereo not given in full) | 1.41 | -0.144 | -0.391 | -0.119 (inactive) | 0.481 | 0.247 | 0.374 | 0.463 | 0.188 | 0.199
COc1ccc(COC(=O)NN=C2C[C@@H](O)[C@@H](O)[C@@H]3[C@@H]4C(=O)N([C@@H](C)c5ccccc5)C(=O)[C@@H]4CC[C@H]23)cc1 | -0.25 | -0.121 | 1.4 | 0.445 (inactive) | -0.227 | -0.721 | -0.587 | -0.131 | -0.769 | 0.541
COc1ccc(COC(=O)NN=C2C[C@@H](O)[C@@H](O)[C@@H]3[C@@H]4C(=O)N([C@@H](C)c5ccccc5)C(=O)[C@@H]4CC[C@@H]23)cc1 | 0.397 | 0.0429 | -0.305 | 0.158 (inactive) | 0.132 | -0.111 | 0.362 | 0.192 | 0.244 | 0.878
CC(C)CON=C1C[C@@H](O)[C@@H](O)[C@@H]2[C@@H]3C(=O)N([C@@H](C)c4ccccc4)C(=O)[C@@H]3CC[C@@H]12 | -0.201 | 0.083 | 0.767 | 0.226 (inactive) | 0.266 | -0.0708 | 0.191 | -0.279 | -0.24 | 0.467
CC(C)(C)N1C(=O)[C@H]2[C@@H]3C(=CC[C@H]2C1=O)C(=O)[C@H]1O[C@H]1[C@H]3O | 1.09 | -0.366 | -0.779 | 3.47 (inactive) | 0.0491 | 0.138 | 0.144 | -0.162 | 0.512 | 0.555
COc1ccc(OC[C@@H]2CC3[C@@H](c4ccc(Br)cc4)[C@H](C)CC[C@H]3C(=O)O2)cc1 (stereo not given in full) | 0.353 | -0.436 | -0.727 | -0.823 (inactive) | 0.638 | -0.274 | 0.885 | 0.354 | 0.827 | 0.483
O=C1C2=CC[C@H]3C(=O)N(C[C@@H]4CCCO4)C(=O)[C@H]3[C@H]2[C@H](O)[C@@H]2O[C@H]12 | 1.22 | -0.28 | -0.594 | -1.47 (inactive) | 0.364 | 0.443 | 0.259 | -0.191 | -0.0034 | -0.277

Structure (SMILES) | composite z-score [1] | composite z-score [2] | composite z-score [3] | z-score [4] | composite z-score [5] | composite z-score [6] | composite z-score [7] | composite z-score [8] | composite z-score [9] | composite z-score [10]
COC(=O)[C@H](C)NC(=O)CCC1CC(OC(=O)NCc2cccc3ccccc23)CC2(CCCC(COC(=O)NCc3ccccc3)O2)O1 (stereo not given in full) | 0.537 | -0.132 | -0.459 | -0.829 (inactive) | 0.625 | 1.04 | 0.445 | 0.918 | 0.667 | -0.0949
COC(=O)CC=C[C@@H](C)[C@@H](C=NOC[C@@H](O)COCc1ccco1)OC | 1.05 | -0.589 | -1.34 | -0.485 (inactive) | -0.469 | 0.149 | -0.446 | -0.0313 | 1.15 | 0.533
C[C@@H]1CC[C@@H](C(=O)O)N[C@H]1c1cccc(N2CCOCC2)c1 | 0.168 | -0.191 | -0.449 | -1.02 (inactive) | 0.631 | 0.74 | 0.797 | 0.409 | 0.109 | 0.0223
CCOC(=O)[C@H](CC(C)C)NC(=O)CCC1CC(OC(=O)NCc2ccc3c(c2)OCO3)CC2(CCCC(COC(=O)NCCc3ccccc3OC)O2)O1 (stereo not given in full) | 0.608 | -0.0877 | -0.497 | 0.0955 (inactive) | 0.533 | 1.27 | 0.461 | 1.01 | 0.434 | -0.344
CC1(C)O[C@H]2O[C@H]([C@H](O)CON=C3[C@H]4CCn5c(=O)n(-c6ccccc6)c(=O)n5[C@H]4[C@H](O)[C@@H]4O[C@H]34)[C@H](O)[C@H]2O1 | 0.378 | -0.179 | -0.181 | 0.407 (inactive) | 0.174 | 0.085 | 0.249 | 0.422 | 0.0043 | 0.695
CON=C1c2cc(OC)ccc2O[C@H](c2cccc(OC)c2)[C@H]1O | 0.386 | -0.0086 | -0.365 | -0.268 (inactive) | 0.934 | 0.498 | 0.52 | 0.81 | 0.636 | 0.593
COC(=O)[C@@H]1CC[C@H](C)[C@@H](c2ccc(Br)cc2)N1C(=O)C(F)(F)F | -0.324 | -0.215 | -0.174 | -0.0429 (inactive) | -0.329 | -0.657 | 0.0496 | -0.324 | -0.144 | 0.237
CSCC[C@@H]1NC(=O)CC=C[C@@H](C)COC(=O)[C@H](C)COC1=O | 0.926 | -0.641 | -2.03 | -0.841 (inactive) | 1.49 | 0.781 | 1.67 | 1.23 | 2.31 | -2.83
CC(=O)OC[C@H]1O[C@H](CC=NOC[C@@H](O)COCc2ccco2)C=C[C@@H]1OC(C)=O | 0.717 | -0.233 | -1.06 | -0.0391 (inactive) | 0.397 | 1.24 | 1.58 | 1.37 | 1.74 | 1.14
COC(=O)CC=C[C@@H](C)[C@@H](C=NOC(C)CN1CCCCc2nc(C)c(C)cc21)NS(=O)(=O)c1ccc(C)cc1 (stereo not given in full) | 0.361 | -0.0704 | 0.0097 | -0.182 (inactive) | -0.129 | 0.165 | 1 | 0.437 | 0.846 | 1.15
CO[C@@H]1C=CCC(=O)N[C@@H](C)C(=O)OC[C@@H](NS(=O)(=O)c2ccc(C)cc2)[C@H](C)C=CCC(=O)OC[C@H]1C | -0.401 | -0.298 | -0.748 | -0.275 (inactive) | 0.238 | -0.0731 | 0.329 | 0.828 | 0.359 | 0.976
CON=C(C)CCN1CCc2nc(-c3ccccc3)c(-c3ccccc3)cc2C1 | 0.689 | -0.104 | 0.173 | -0.316 (inactive) | -0.0075 | -0.478 | 0.629 | 0.272 | 0.468 | 1.25
O=C1C2=CC[C@H]3C(=O)N(C4CCCCC4)C(=O)[C@H]3[C@H]2[C@H](O)[C@@H]2O[C@H]12 | -0.541 | -0.121 | -0.588 | 15.3 (active) | -0.246 | -1.31 | 0.0862 | -1.22 | 0.271 | -0.185
CC(=O)OC[C@H]1O[C@H](C#CCCc2ccccc2)C=C[C@@H]1OC(C)=O | 1.05 | -0.0993 | -0.438 | 0.181 (inactive) | 0.787 | -0.113 | 0.187 | 0.981 | 1.02 | 0.309
OC[C@H]1O[C@H](C#Cc2ccccc2)C=C[C@@H]1O | 0.721 | -0.301 | -0.385 | 0.072 (inactive) | 0.194 | 0.356 | 0.506 | 0.546 | 0.546 | 0.408
CC(C)CON=C1[C@H]2CCn3c(=O)n(C)c(=O)n3[C@H]2[C@H](O)[C@@H]2O[C@H]12 | 0.59 | -0.339 | -0.507 | 0.253 (inactive) | 0.401 | 0.481 | 0.377 | 0.703 | 0.708 | 0.283
CO[C@@H](C(C)C)[C@@H](C)C1OC(=O)CC1O (stereo not given in full) | -0.595 | -0.148 | -0.0917 | 0.94 (inactive) | -0.114 | -0.051 | -0.57 | -0.552 | -0.166 | 0.253
